Gli-Sufu block: Gli-Sufu pathway antagonists, primary screen, luciferase luminescence, Sufu-KO-LIGHT cells, uHTS. Sufu-KO-LIGHT fibroblasts, Gli luciferase reporter luminescence. inhibition, % at 5 µM. 0.74% of 340,000 active. AID 588413, 2011;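 active means inhibition above about 55%, limit read from the data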
Jurkat NFkB inh: inhibitors of induced NF-kB luciferase reporter, primary screen, TCR NF-kB activation inhibitor project, cell-based, luminescence, uHTS; 0.53% of 330,000 active; inhibition, % at 4 µM; Jurkat, PMA/ionomycin-induced NF-kB luciferase reporter; in the data active means inhibition above about 50%
H9c2 protect: cardioprotection against H2O2-induced cell death, primary screen, uHTS, H9c2 cells, ATPLite luminescence. H9c2 cardiomyocytes, H2O2 injury protection, 2 h. protection from H2O2 cell death, % at 20 µM. 0.63% of 360,000 active. AID 588492, 2011;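 active means compounds giving at least 50% protection of heart cells from peroxide-induced death in the single-dose screen, raw or plate-pattern-corrected value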
H9c2 TAG inh: inhibitors of triacylglycerol accumulation, primary screen, cell-based, uHTS, fluorescence, H9c2; inhibition, % at 12.5 µM; H9c2 cells, Nile Red lipid (TAG) fluorescence; cells loaded with 200 µM oleic acid; 0.66% of 230,000 active;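 active means pattern-corrected inhibition of lipid staining of at least 50% with the nuclear-stain viability signal not falling by more than 50%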
697 NFkB inh: inhibitors of PMA/ionomycin-induced NF-kB reporter, 697 cells, primary screen, B-cell NF-kB inhibitor project, cell-based, luminescence, uHTS | 697 B-cell NF-kB luciferase reporter, 16 h | inhibition, % at 4 µM | 0.33% of 330,000 active | AID 435022, 2010; in the data active means inhibition above about 35%
COUP-TFII inh: NR2F2 transcriptional activity inhibitors, primary screen, cell-based, luciferase reporter, HEK293T, luminescence. 0.7% of 370,000 active. inhibition, % at 8.6 µM. COUP transcription factor 2 (Homo sapiens), P24468. HEK293T NGFI-A luciferase reporter. AID 686940, 2013;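 active means inhibition above a per-plate cutoff, mean inhibition of test wells between control levels plus 3 SD, cut at about 38% in these data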;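 further: cells cotransfected with COUP-TFII expression vector driving the NGFI-A reporter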
Target sequence (P24468 whole entry, looked up): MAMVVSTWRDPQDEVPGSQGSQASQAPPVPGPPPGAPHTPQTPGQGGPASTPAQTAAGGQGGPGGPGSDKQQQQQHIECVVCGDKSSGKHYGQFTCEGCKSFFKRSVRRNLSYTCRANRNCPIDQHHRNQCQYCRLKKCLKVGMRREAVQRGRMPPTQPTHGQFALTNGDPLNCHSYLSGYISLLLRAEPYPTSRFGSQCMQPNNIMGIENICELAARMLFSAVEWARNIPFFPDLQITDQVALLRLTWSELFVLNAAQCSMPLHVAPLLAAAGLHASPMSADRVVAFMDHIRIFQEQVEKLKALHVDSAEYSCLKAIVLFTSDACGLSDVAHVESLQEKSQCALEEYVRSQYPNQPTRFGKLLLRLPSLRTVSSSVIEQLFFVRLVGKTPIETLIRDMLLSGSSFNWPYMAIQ
697 NFkB conf: PMA/ionomycin-induced NF-kB reporter inhibitors, 697 retest, confirmation, B-cell NF-kB inhibitor project, cell-based, luminescence, single concentration; shares compounds with 697 NFkB inh; 697 B-cell NF-kB luciferase, 16 h; inhibition, % at 4 µM; 35% of 2,000 active; AID 449746, 2010; in the data active means inhibition mostly above about 28%, no sharp cut-off; inactive means mostly below about 22%
Each line names hits and unclear results; the compound was inactive in the other large screens (follow-up assays come after a bar, where shown). Hits are enriched below; roughly 2.6% of the tested compounds scored in any of these assays.

Cc1cc(C(=O)NC2CCCc3c2cnn3-c2ccc(C(C)(C)C)cc2)n[nH]1 (stereo not drawn)	none (no result: H9c2 TAG inh)
CC(=O)c1csc(COc2ccc(Cl)cc2)n1	none | 697 NFkB conf inactive
O=P(c1ccccc1)(c1ccccc1)c1cnc2ccccn12	none (no result: Gli-Sufu block, Jurkat NFkB inh, H9c2 protect, H9c2 TAG inh, 697 NFkB inh)
COC(=O)[C@]12C[C@H](CC(=O)NCCCCc3ccccc3)C(=O)N(CCC3=CCCCC3)C1=C[C@H](C1CCCC1)O[C@@H]2C	none (no result: Gli-Sufu block, Jurkat NFkB inh, H9c2 protect, H9c2 TAG inh, 697 NFkB inh)
N=c1ccn2c(n1)OC1C(O)C(CO)OC12 (stereo not drawn)	697 NFkB inh 54 (no result: H9c2 TAG inh) | 697 NFkB conf 60
O=C(Cn1nnc(-c2ccc(Cl)cc2)n1)NCc1ccco1	none (no result: H9c2 TAG inh)
CCN(CC)S(=O)(=O)c1ccc(C2=NOC3(C2)N(C)c2ccccc2C3(C)C)cc1 (stereo not drawn)	none (no result: H9c2 TAG inh) | 697 NFkB conf inactive
OCC1OC(n2cnc3ncccc32)C(O)C1O (stereo not drawn)	none (no result: Gli-Sufu block, Jurkat NFkB inh, H9c2 TAG inh, 697 NFkB inh)
CCCCCCCCN1C(=O)[C@@H](CC(=O)N2CCCC2)C[C@@]2(C(=O)OC)C1=C[C@H](C(C)C)O[C@@H]2C1CC1	none (no result: Gli-Sufu block, Jurkat NFkB inh, H9c2 protect, H9c2 TAG inh, 697 NFkB inh)
O=C(NC(=S)NCCc1ccccc1)C1CCCCC1	none
COc1cc(=O)n(C)c2cc(N(C)C)ccc12	697 NFkB inh 36 | 697 NFkB conf inactive
O=C(Cn1c(-c2cncs2)nc2ccccc21)N1CCOCC1	none (no result: Gli-Sufu block, Jurkat NFkB inh, H9c2 protect, H9c2 TAG inh, 697 NFkB inh)
CN1c2ccccc2C(C)(C)C12CC(c1ccc(S(=O)(=O)N3CCCCC3)cc1)=NO2 (stereo not drawn)	none (no result: H9c2 TAG inh) | 697 NFkB conf inactive
Cc1ccc(-c2nn3c(C)nnc3c3ccccc23)cc1S(=O)(=O)NCCN1CCOCC1	697 NFkB inh 53 (no result: H9c2 TAG inh) | 697 NFkB conf 30
Oc1ccccc1Nc1nc(NCC2CCCO2)c2ccccc2n1 (stereo not drawn)	none
O=C(Nc1nc2ccccc2s1)c1c(F)cccc1Cl	none
CC(C)c1[nH]nc2c1C(c1ccco1)C(C#N)=C(N)O2 (stereo not drawn)	697 NFkB inh 49 | 697 NFkB conf 30
O=C(Cc1c[nH]c2ccccc12)Nc1ccc(Nc2cccnc2)c(-c2ccc(Cl)c(Cl)c2)c1	none (no result: Gli-Sufu block, Jurkat NFkB inh, H9c2 protect, H9c2 TAG inh, 697 NFkB inh)
c1ccc(CNc2ncnc3sccc23)cc1	none (no result: H9c2 TAG inh)
Cn1cc(Cl)c(C(=O)Nc2nc3ccccc3s2)n1	none (no result: H9c2 TAG inh) | 697 NFkB conf inactive
Clc1ccc2nc(N3CCN(c4ccccc4)CC3)sc2c1	none | 697 NFkB conf inactive
Cc1nc(/C=C/c2ccccc2)[nH]c(=O)c1-c1ccccc1	none (no result: H9c2 TAG inh) | 697 NFkB conf inactive
NC(COCc1ccccc1)c1csc(Nc2nncc3ccccc23)n1 (stereo not drawn)	none (no result: Gli-Sufu block, Jurkat NFkB inh, 697 NFkB inh)
OCC1OC(n2cnc3c(NCc4ccccc4O)ncnc32)C(O)C1O (stereo not drawn)	none (no result: Jurkat NFkB inh, 697 NFkB inh)
CC(C)(C)c1ccc(C(=O)NCCOc2ccccc2)cc1	none (no result: H9c2 TAG inh) | 697 NFkB conf inactive
CC(=O)Nc1nc(C)c(-c2csc(Nc3cccc([N+](=O)[O-])c3)n2)s1	697 NFkB inh 45 (no result: H9c2 TAG inh) | 697 NFkB conf inactive
COC(=O)[C@]12C[C@H](CC(=O)NCc3cccc(C(F)(F)F)c3)C(=O)N(Cc3ccco3)C1=C[C@H](COCc1ccccc1)O[C@@H]2C	none (no result: Gli-Sufu block, Jurkat NFkB inh, H9c2 protect, H9c2 TAG inh, 697 NFkB inh)
Cc1cccc(NC(=O)CSc2nnc(SCc3ccc(Cl)cc3)s2)c1	none (no result: Gli-Sufu block, Jurkat NFkB inh, H9c2 protect, H9c2 TAG inh, 697 NFkB inh)
CCCCNC(=O)OC1CCC12CCC(c1ccccc1)CC2 (stereo not drawn)	none (no result: Gli-Sufu block, Jurkat NFkB inh, H9c2 protect, H9c2 TAG inh, 697 NFkB inh)
O=C(c1ccccc1OCc1ccccc1)N(Cc1ccccn1)CC1CCCO1 (stereo not drawn)	none (no result: Gli-Sufu block, Jurkat NFkB inh, H9c2 protect, H9c2 TAG inh, 697 NFkB inh)
COc1ccc(NC(=O)N(C)[C@H]2C[C@H]3c4[nH]c5ccc(-c6ccc(OC)cc6)cc5c4CCN3C[C@H]2[C@H](C)O)cc1	none (no result: Gli-Sufu block, Jurkat NFkB inh, 697 NFkB inh)
O=C(c1cc(COc2ccc3ncccc3c2)on1)N1CCCC(O)C1 (stereo not drawn)	none
CCN(C(=O)CCc1cn(CC)c2ccccc12)c1ccc(Oc2cccnc2)cc1	none (no result: Gli-Sufu block, Jurkat NFkB inh, H9c2 protect, H9c2 TAG inh, 697 NFkB inh)
COc1ccc(Nc2nnc(-c3ccc(O)cc3)c3ccccc23)cc1C(N)=O	H9c2 protect 57, 697 NFkB inh 39 | 697 NFkB conf inactive
Cc1cc(N2CCNC[C@@H]2C)ccc1N1CCN(Cc2ccccc2)[C@H](C)C1	none (no result: Gli-Sufu block, Jurkat NFkB inh, H9c2 protect, H9c2 TAG inh, 697 NFkB inh)
Cc1ccc(-n2nnnc2CNC(=O)c2ccc([N+](=O)[O-])o2)cc1C	none

Source: PubChem BioAssay
